FLuc counter – firefly luciferase modulation, counter-screen for miR-21 project; purified FLuc, Km substrates, luminescence inhibition; Potency, µM (titrated, usually from 57.5 µM), without a hit: at the top dose activity change, negative = inhibition, actives largely listed as inhibitors; 6.9% of 360,000 active; P08659;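 further: plate controls were vehicle for no effect and reference inhibitor for full effect; nearly all actives have a fitted effect of over 55% in size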
Target sequence (P08659 whole entry, looked up): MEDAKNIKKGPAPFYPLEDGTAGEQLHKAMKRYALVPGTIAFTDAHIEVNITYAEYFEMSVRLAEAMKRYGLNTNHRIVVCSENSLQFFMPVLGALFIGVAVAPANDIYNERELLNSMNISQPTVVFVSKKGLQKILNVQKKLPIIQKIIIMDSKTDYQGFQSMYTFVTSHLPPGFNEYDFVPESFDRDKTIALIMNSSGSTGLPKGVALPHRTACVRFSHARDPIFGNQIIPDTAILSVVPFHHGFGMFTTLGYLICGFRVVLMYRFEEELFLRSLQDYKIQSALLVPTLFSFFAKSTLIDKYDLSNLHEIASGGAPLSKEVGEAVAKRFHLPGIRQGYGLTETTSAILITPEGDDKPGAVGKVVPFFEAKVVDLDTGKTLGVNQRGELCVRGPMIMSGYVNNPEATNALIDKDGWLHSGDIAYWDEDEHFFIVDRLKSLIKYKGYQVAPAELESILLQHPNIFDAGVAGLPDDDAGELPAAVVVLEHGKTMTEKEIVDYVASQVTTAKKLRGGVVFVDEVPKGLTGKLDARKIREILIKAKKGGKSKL
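Purified P. pyralis luciferase (10nM final) with 10uM D-luciferin and 10uM ATP (Km levels) in 50mM Tris acetate pH 7.5, 10mM Mg acetate, 0.01% Tween-20, 0.05% BSA; qHTS 6-point titration, ~60 µM downward; luminescence read.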
ELG1 genotox – genotoxicity induction in ELG1-luciferase HEK293T cells; Potency, µM (titrated, usually from 46 µM), inactives show top-dose activity change, positive = activation, most hits filed as activators; HEK293T ELG1-luciferase reporter, luminescence, 16 h; 1.3% of 330,000 active; further: % of control where 0% means no effect; nearly all actives have a fitted effect of over 60% in size
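Genotoxicity was scored as increased ELG1-luciferase reporter signal, measured by ONE-Glo luminescence (30 min, room temperature). Compound or vehicle exposure of the HEK293T reporter cells lasted 16 hr at 37°C.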
SMN2 splice up – increases expression of the SMN2 splice variant; AID 1458; 2.8% of 210,000 active; HEK293 SMN2-luciferase splicing reporter, luminescence, 30-36 h; Potency, µM (highest dose often 46.1 µM), for the others: top-dose activity change, positive = activation, actives largely listed as activators; further: % of control where 0% means no effect; nearly all actives have a fitted effect of over 55% in size
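HEK293 cells carry an SMN2 minigene-luciferase reporter in which exon 7 inclusion puts luciferase in frame. Cells were seeded at 2000 cells/well, attached for 10-12 hours, then exposed to compounds for 30-36 hours at 37C before ONE-Glo luminescence.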
NPC1 promoter act – activates the NPC1 promoter. AID 485313. Potency, µM (series often up to 9.22 µM), for the others: top-dose activation, actives largely listed as activators. 2.4% of 320,000 active. Huh7 NPC1 promoter luciferase reporter, 24 h; further: % of control where 0% means no effect; nearly all actives have a fitted effect of over 60% in size
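Stable NPC1-promoter luciferase Huh7 line; cpd (DMSO) 24 h, 37 °C, 5% CO2; Amplite luciferase reagent 10 min RT; luminescence readout. qHTS format.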
Rab9 promoter act – Rab9 promoter activation; AID 485297; 2.8% of 320,000 active; Potency, µM (highest dose often 9.22 µM), without a hit: at the top dose activation, negative = inhibition, most hits filed as activators; Huh7 Rab9 promoter-luciferase reporter, luminescence, 24 h; further: % of control where 0% means no effect; nearly all actives have a fitted effect of over 60% in size
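Luminescence read-out: Huh7 cells stably expressing Rab9-luciferase, treated 24 h with compound at 37 °C, then lysed with luciferase reagent for 10 min at ambient before reading.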
ELG1 DNA repair – inhibitors of ELG1-dependent DNA repair in HEK293T cells; HEK293T ELG1-luciferase reporter, luminescence, 16 h; DNA damage induced by 5-fluorouridine; 2.3% of 330,000 active; Potency, µM (highest dose often 46.1 µM), for the others: top-dose activity change, negative = inhibition, usual class: inhibitors; AID 504467; further: on the % scale 0 is the no-effect control and ±100 the full control effect; nearly all actives have a fitted effect of over 55% in size
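Reporter activity after DNA damage by 5-fluorouridine is monitored. Compound-treated cells incubate 16 hr at 37 °C, then ONE-Glo is added for 30 min before luminescence reading.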
* marks the source's active call; other numbers are inactive results; [ ] = another dose, or the depositor's remark. This is a sample that favours compounds with a hit; in the whole collection about 9.2% have one here. The call rests on the fitted dose curve; in most records, active means well fitted curve in the direction sought with a large enough effect; inconclusive means small, poorly fitted or top-dose-only effect, or another doubt; inactive means no such curve, though single readings can be large; an effect the other way counts as inactive or inconclusive. Potency means the concentration at half of the fitted maximal effect.

How did COc1ccc(OC)c(N/C=C/C(=O)c2ccc(OC)c(OC)c2)c1 do in these assays?
FLuc counter: 19µM*; ELG1 genotox: inconclusive; NPC1 promoter act: 2%; Rab9 promoter act: 4%; ELG1 DNA repair: -14%

Results for Nc1cc(Cl)ccc1Oc1ccc2ccccc2c1 ?
FLuc counter: inconclusive; ELG1 genotox: inconclusive; SMN2 splice up: 6%; NPC1 promoter act: 21%; Rab9 promoter act: 18%; ELG1 DNA repair: inconclusive

Results for CC1=CC2=NC(=O)/C(=C\c3cccn3CCOc3cccc(C)c3)C(=N)N2O1 ?
FLuc counter: 3%; ELG1 genotox: -3%; SMN2 splice up: inconclusive; NPC1 promoter act: -3%; Rab9 promoter act: -6%; ELG1 DNA repair: 23µM*

Results for CN(CCOc1ccccc1)S(=O)(=O)c1ccccc1C#N ?
FLuc counter: -2%; ELG1 genotox: -1%; NPC1 promoter act: 0%; Rab9 promoter act: 2%; ELG1 DNA repair: 14%

Results for N/C(=N\OC(=O)CCCc1ccccc1)c1cccnc1 ?
FLuc counter: 17µM*; ELG1 genotox: 4%; SMN2 splice up: 4%; NPC1 promoter act: -2%; Rab9 promoter act: -1%; ELG1 DNA repair: 15%

How did Oc1c(Br)cc2oc3c(c2c1CNCc1ccccc1)CCCC3 do in these assays?
FLuc counter: 1%; ELG1 genotox: -5%; SMN2 splice up: -3%; NPC1 promoter act: -1%; Rab9 promoter act: 13%; ELG1 DNA repair: -20%

What do the screens show for `CCOc1ccc(CCNC(=O)c2ccc(=O)[nH]c2)cc1OCC`?
FLuc counter: 3%; ELG1 genotox: -6%; NPC1 promoter act: -1%; Rab9 promoter act: -3%; ELG1 DNA repair: 10%

What do the screens show for `CC(=O)N1CCc2cc(S(=O)(=O)NCCC(=O)NC3CCCc4ccccc43)ccc21` (centres undefined)?
FLuc counter: -2%; ELG1 genotox: 5%; SMN2 splice up: -65%; NPC1 promoter act: -3%; Rab9 promoter act: -1%; ELG1 DNA repair: 13µM*

Results for c1ccc(CCn2nnc3ccccc32)cc1 ?
FLuc counter: 11µM*; ELG1 genotox: inconclusive; NPC1 promoter act: 3.2µM*; Rab9 promoter act: 3.2µM*; ELG1 DNA repair: inconclusive

How did CC1(C)OC(=O)C(=CNc2ccccc2)C(=O)O1 do in these assays?
FLuc counter: inconclusive; ELG1 genotox: 12%; SMN2 splice up: -4%; NPC1 promoter act: -3%; Rab9 promoter act: 0%; ELG1 DNA repair: 0%

Results for Cc1ccc2nc(COc3ccccc3NC(=O)c3ccccc3F)cc(=O)n2c1 ?
FLuc counter: 1%

Results for Cc1cc(C(=O)Nc2sc3c(c2C#N)CCCC3)no1 ?
FLuc counter: 2.4µM*; ELG1 genotox: inconclusive; SMN2 splice up: 6.3µM*; NPC1 promoter act: 3.2µM*; Rab9 promoter act: 1.6µM*; ELG1 DNA repair: inconclusive

Results for N#CCCN(C(=O)COc1ccc(F)cc1Br)c1ccccc1F ?
FLuc counter: 1%; ELG1 genotox: -5%; SMN2 splice up: -10%; NPC1 promoter act: -3%; Rab9 promoter act: -1%; ELG1 DNA repair: -15%

Results for O=C1C2CCc3ccccc3C2N1c1ccccc1 (centres undefined) ?
FLuc counter: -3%; ELG1 genotox: 2%; NPC1 promoter act: 1%; Rab9 promoter act: -7%; ELG1 DNA repair: 21%

How did COc1cc(NC(=O)c2cc3sccc3n2C)cc(OC)c1 do in these assays?
FLuc counter: 8.5µM*; ELG1 genotox: 5.8µM*; SMN2 splice up: 13µM*; NPC1 promoter act: -1%; Rab9 promoter act: 12%; ELG1 DNA repair: inconclusive

What do the screens show for `Cc1ccccc1CSc1nc(-c2cccc(F)c2)nc2c1Cc1c(CO)cnc(C)c1O2`?
FLuc counter: -1%

Results for COc1ccccc1/C=C/C(=O)N1CCC(c2ccccc2)C1 (centres undefined) ?
FLuc counter: 9.5µM*; ELG1 genotox: inconclusive; SMN2 splice up: 13µM*; NPC1 promoter act: inconclusive; Rab9 promoter act: inconclusive; ELG1 DNA repair: inconclusive

How did S=C(NNc1ccnc2cc(Cl)ccc12)Nc1ccc(Cl)cc1Cl do in these assays?
FLuc counter: -15%; ELG1 genotox: -11%; NPC1 promoter act: -18%; Rab9 promoter act: -31%; ELG1 DNA repair: 21µM*

How did CC(=O)c1ccc(NC(=O)C2(c3ccccc3)CC2(Cl)Cl)cc1 (centres undefined) do in these assays?
FLuc counter: 27µM*; ELG1 genotox: inconclusive; NPC1 promoter act: inconclusive; Rab9 promoter act: inconclusive; ELG1 DNA repair: inconclusive

How did Cc1cc(C(=O)OCC(=O)NC2(C#N)CCCCC2)c(C)o1 do in these assays?
ELG1 genotox: 3%; NPC1 promoter act: -3%; Rab9 promoter act: -4%; ELG1 DNA repair: 12%

How did COc1ccc(C(=O)/C=C/C(=O)N(Cc2ccc(F)cc2)C(C(=O)NC2CCCCC2)c2ccncc2)c(O)c1 (centres undefined) do in these assays?
FLuc counter: 4%; ELG1 genotox: -11%; SMN2 splice up: -19%; NPC1 promoter act: 0%; Rab9 promoter act: 3%; ELG1 DNA repair: 18µM*

Results for CCc1ccccc1NC(=O)CCNS(=O)(=O)c1ccc2c(c1)CCN2C(=O)C1CC1 ?
FLuc counter: 3%

How did COc1cccc(CNC(=O)c2ccccc2NC(=O)C2=C(C)OCCS2)c1OC do in these assays?
FLuc counter: -8%; ELG1 genotox: -11%; NPC1 promoter act: 6%; Rab9 promoter act: 4%; ELG1 DNA repair: 12µM*

What do the screens show for `COC(=O)[C@@]12CCCN1[C@H](c1ccc(-c3ccc4c(c3)OCO4)cc1)[C@H]1C(=O)N(C)C(=O)[C@H]12`?
ELG1 genotox: -1%; ELG1 DNA repair: 2%

How did O=C(CSc1ccc(-c2ccco2)nn1)c1ccccc1 do in these assays?
FLuc counter: 27µM*; ELG1 genotox: 13%; SMN2 splice up: 18%; NPC1 promoter act: 16%; Rab9 promoter act: inconclusive; ELG1 DNA repair: inconclusive

Results for Cc1ccc(Nc2ccccc2)cc1 ?
FLuc counter: -21%; ELG1 genotox: 0%; SMN2 splice up: -4%; NPC1 promoter act: 6%; Rab9 promoter act: 1%; ELG1 DNA repair: 23%

Results for CCCN(Cc1cccs1)C(=O)Nc1cc(C)cc(C)c1 ?
FLuc counter: -11%

How did O=C(Nc1cccc(C(=O)N2CCN(c3ccccc3)CC2)c1)c1nsc2ccccc12 do in these assays?
FLuc counter: 2.7µM*

Compound activity from PubChem BioAssay.
